Many of the other results were omitted from the sample, so hits are more common in it than they were.
Shiga inhibitor: inhibitors of Shiga toxin in Vero cells; Vero cells, Shiga toxin protein synthesis inhibition reporter; inhibition, % at 38.7 µM; 9.2% of 290,000 active; AID 2315; in the data active = inhibition mostly above about 28%, no sharp cut-off; inactive = mostly below about 43%; note: 0% is about no effect
Giardia FBPA inh: inhibitors of Giardia lamblia fructose-1,6-bisphosphate aldolase; 0.71% of 290,000 active; purified Giardia FBPA; A8B2U2; Potency, µM (top dose mostly 59.6 µM), for inactives: top-dose activity, negative = inhibition, most hits filed as inhibitors; note: potency is the fitted concentration of half-maximal effect; % is set by controls: 0 for no effect and ±100 for the full control effect; nearly all actives have a fitted effect of over 55% in size
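Giardia FBPA (40 nM reagent) was preincubated 10 min at RT with compound (up to 57.5 uM final), then substrate plus GAPDH/TPI/NAD/arsenate coupling system with diaphorase/resazurin was added; resorufin fluorescence (525/598 nm) was read after 20 min.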
Cycloheximide cs: affects cycloheximide protein synthesis inhibition readout, counter-screen; 12% of 300,000 active; max response, %; AID 2314; cell reporter, cycloheximide protein synthesis inhibition counterscreen; in the data active = max response mostly above about 13%, no sharp cut-off; inactive = mostly below about 14%; note: read at 38.3 µM for the half of the compounds with a filed dose; 0% is about no effect
Tb PYK inh: blocks Trypanosoma brucei pyruvate kinase. Q57TT1. TbPYK enzyme, Kinase-Glo Plus ATP luminescence, 45 min. Potency, µM (doses to about 76.8 µM), for inactives: at the highest dose activity, negative = inhibition, actives largely listed as inhibitors. 0.12% of 410,000 active; note: potency is the fitted concentration of half-maximal effect; % is set by controls: 0 for no effect and ±100 for the full control effect; nearly all actives have a fitted effect of over 50% in size
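Enzyme and substrate buffer are dispensed first and compound is pin-transferred. ADP at 130 uM final then starts the reaction, which runs 45 min at room temperature. Detection reagent is added for 10 min before luminescence is imaged.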
Sm TGR block: S. mansoni TGR enzyme inhibition. purified TGR, DTNB reduction, TNB absorbance 405 nm. Q962Y6. Potency, µM (series often up to 114 µM), without a hit: at the top dose activity change, negative = inhibition, usual class: inhibitors. 3% of 360,000 active. AID 485364; note: potency is the fitted concentration of half-maximal effect; % is set by controls: 0 for no effect and ±100 for the full control effect; nearly all actives have a fitted effect of over 60% in size
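Kinetic colorimetric format: TGR-catalysed, NADPH-driven DTNB reduction monitored via TNB absorbance. Enzyme dispensed at 20 nM; compound exposure 15 min at room temperature before reaction start.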
LmPK inh: inhibitors of Leishmania mexicana pyruvate kinase. Potency, µM (doses to about 57.5 µM), for the others: at the highest dose activity change, negative = inhibition, most hits filed as inhibitors. AID 1721. 0.37% of 290,000 active. purified LmPK, Kinase-Glo ATP luminescence, 1 h. Q27686; note: potency is the fitted concentration of half-maximal effect; % is set by controls: 0 for no effect and ±100 for the full control effect
Target sequence (Q27686 whole entry, looked up): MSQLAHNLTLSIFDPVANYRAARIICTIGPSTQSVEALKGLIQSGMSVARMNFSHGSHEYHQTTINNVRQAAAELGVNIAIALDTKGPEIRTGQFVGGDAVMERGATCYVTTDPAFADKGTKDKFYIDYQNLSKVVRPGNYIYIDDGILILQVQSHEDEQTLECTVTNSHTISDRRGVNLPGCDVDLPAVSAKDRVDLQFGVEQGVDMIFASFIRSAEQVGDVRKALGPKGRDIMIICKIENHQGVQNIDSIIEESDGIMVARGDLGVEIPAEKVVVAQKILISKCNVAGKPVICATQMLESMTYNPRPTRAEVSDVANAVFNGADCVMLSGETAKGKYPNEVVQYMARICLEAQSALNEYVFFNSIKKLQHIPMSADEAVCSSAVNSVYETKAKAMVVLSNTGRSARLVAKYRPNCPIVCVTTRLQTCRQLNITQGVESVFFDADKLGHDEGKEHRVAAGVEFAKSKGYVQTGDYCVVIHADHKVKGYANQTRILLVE
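0.1 nM LmPK, 0.5 mM PEP, 0.1 mM ADP; 50 mM imidazole pH 7.2, 7 mM MgCl2, 50 mM KCl; 1 h RT. Kinase-Glo luminescence readout, normalized to no-enzyme (full inhibition) and uninhibited wells.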
* = called active by the depositor; [ ] = dose if it differs, or a comment. Unless noted, calls come from the whole dose curve; as a rule, active = well fitted curve in the direction sought with a large enough effect; inconclusive = small, poorly fitted or top-dose-only effect, or another doubt; inactive = no such curve, though single readings can be large; an effect the other way counts as inactive or inconclusive.

`Cn1cc(CCNC(=O)CCc2nnc(CCCCc3ccccc3)o2)cn1` gave Shiga inhibitor 12, Giardia FBPA inh 3%, Cycloheximide cs 1, Tb PYK inh -5% and LmPK inh 1%.
COc1cccc2cc(-c3nnc(Nc4ccccc4C)s3)c(=O)oc12 was read as Tb PYK inh 3% and Sm TGR block 2%.
`COCc1nnc(NC(=O)c2cccc(NC(=O)C(C)C)c2)s1` gave Shiga inhibitor 27*, Giardia FBPA inh 0%, Cycloheximide cs 14*, Tb PYK inh -5%, Sm TGR block -2% and LmPK inh -7%.
Cc1ccccc1NC(=O)c1ccc(NC(=O)c2ccco2)cc1 was read as Shiga inhibitor 39, Giardia FBPA inh 0%, Cycloheximide cs 27*, Tb PYK inh -2%, Sm TGR block 1% and LmPK inh -3%.
Cc1cccc(-n2c(C)cc(C)c(C#N)c2=O)c1 was read as Shiga inhibitor 88*, Giardia FBPA inh -3%, Cycloheximide cs 17*, Tb PYK inh -4%, Sm TGR block -24% and LmPK inh -1%.
O=C(COC(=O)c1ccccc1F)c1ccc(-n2nncc2-c2ccco2)cc1 was read as Shiga inhibitor 40, Giardia FBPA inh 2%, Cycloheximide cs 21*, Tb PYK inh -8%, Sm TGR block 3%[11.4 µM] and LmPK inh 14%.
Screening Cc1cccc(Nc2nnc(SCC3CCCCO3)s2)c1 (configuration not stated) returned Shiga inhibitor 49*, Giardia FBPA inh -2%, Cycloheximide cs 36*, Tb PYK inh -15%, Sm TGR block -2% and LmPK inh -11%.
Cc1ccc(S(=O)(=O)N[C@H]2COC(=O)C/C=C\[C@@H](C)[C@H](NS(=O)(=O)c3ccc(C)cc3)COC(=O)[C@H](C)NC(=O)C/C=C\[C@H]2C)cc1 was read as Giardia FBPA inh 4%[12.9 µM].
CNC(=O)c1c(NC(=O)c2ccco2)sc2c1CCC2 was read as Shiga inhibitor 49, Cycloheximide cs 31*, Tb PYK inh -9%, Sm TGR block 32µM* and LmPK inh 3%.
For Cc1cc(Nc2ccccc2)n(C(=O)c2ccccc2)n1 the results were Shiga inhibitor 73, Giardia FBPA inh 6%, Cycloheximide cs 47*, Tb PYK inh 8%, Sm TGR block 7% and LmPK inh 3%.
For CCOc1ccc2cc(C#N)c(SCC(=O)N3CCC(C)CC3)nc2c1 the results were Shiga inhibitor -5, Giardia FBPA inh -3%, Cycloheximide cs 1, Tb PYK inh -12%, Sm TGR block 2% and LmPK inh 0%.
`O=C(NNC(=O)C1C2CCC(C2)C1C(=O)O)c1cccc(Cl)c1` (configuration not stated) gave Shiga inhibitor 58, Giardia FBPA inh 0%, Cycloheximide cs 19*, Tb PYK inh -4% and LmPK inh -4%.
`CC(C)(C)C1CCc2c(sc(NC(=O)CSc3ncn[nH]3)c2C#N)C1` (configuration not stated) gave Shiga inhibitor 21, Giardia FBPA inh -9%, Cycloheximide cs 14*, Tb PYK inh -12%, Sm TGR block 3% and LmPK inh 1%.
`C/C1=C/C(=O)O[C@@H]2C[C@@H](CC[C@H](C)/C=C\CC1)O[C@@](O)(C1CSC(=O)N1)C2` (some centres not stated) gave Shiga inhibitor -3, Giardia FBPA inh -1% and Cycloheximide cs -5.
For S=C(Nc1ccc(Cl)cc1Cl)NC1CCN(Cc2ccccc2)CC1 the results were Shiga inhibitor -4, Giardia FBPA inh 6%, Cycloheximide cs 1, Tb PYK inh -6%, Sm TGR block -15% and LmPK inh 0%.
Screening CC(=O)c1ccc(NC2OC(C)C(O)C(O)C2O)cc1 (configuration not stated) returned Shiga inhibitor -1, Giardia FBPA inh -4%, Cycloheximide cs 1, Tb PYK inh 3%, Sm TGR block -20% and LmPK inh -1%.
For CC(C)OC(=O)N(C)C[C@@H]1OCc2cnnn2CCCC(=O)N([C@H](C)CO)C[C@@H]1C the results were Tb PYK inh 2%.
O=C(Nc1ccc(F)cc1)N1CCc2ccccc2C1 was read as Shiga inhibitor 91*, Giardia FBPA inh -18%, Cycloheximide cs 51*, Tb PYK inh 2%, Sm TGR block 13% and LmPK inh -1%.
For Cc1ccc(C(=O)N2CCc3ccccc32)cc1NC(=O)c1ccco1 the results were Shiga inhibitor -2, Giardia FBPA inh -15%, Cycloheximide cs 5, Tb PYK inh inconclusive, Sm TGR block -11% and LmPK inh -6%.
